Measured values taken from PubChem BioAssay (Tox21).
Results filed as inconclusive are left out. Entries that show only a call come without a potency. Active and inactive are the calls of the source. Calls come from the whole dose curve; as a rule, active = well fitted cell-killing curve with a large enough effect in the repeat runs; inconclusive = weak or mixed curves, or effect the other way; inactive = flat fitted curve, though single readings scatter.

test: qHTS assay to identify small molecule antagonists of the androgen receptor (AR) signaling pathway using the MDA cell line in the presence of 0.5 nM R1881 - cell viability counter screen (AID 1259242); conditions: MDA-kb2 viability, CellTiter-Fluor protease fluorescence, 16 h; series mostly up to 92.4 µM; note: nearly all actives have a fitted effect of over 45% in size
Summary of the method: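 R1881 at 0.5 nM final stimulated MDA-kb2 cells during 16 hr compound treatment at 37C. Cytotoxicity read: CellTiter-Fluor fluorescence after 30 min.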
Potency is the fitted concentration of half-maximal effect.

Compound | Potency | viability change, negative = cytotoxic
COc1cccc(O)c1 | inactive | –
CCCCNc1c(C(=O)OCC)c(C)nc2c1cnn2CC | inactive | –
O=S(=O)(O)CCCN1CCOCC1 | inactive | –
CCCCCCCCCCCCCc1ccccc1 | inactive | –
CC1=CCC(=O)O1 | inactive | –
CCC(=O)CC(C)CC (configuration not stated) | – | 2.57% [at 0.349 µM] (inactive)
Cc1ccc2ccc3cccc4ccc1c2c34 | inactive | –
O=S(O)O | – | 4.5% [at 19 µM] (inactive)
O=C=NCc1cccc(CN=C=O)c1 | – | -0.671% [at 19 µM] (inactive)
CCN(CC)CCSC(=O)C(c1ccccc1)c1ccccc1 | inactive | –
CC(=O)c1ccccc1N | inactive | –
C=CC(=C)CC/C=C(\C)CCC=C(C)C | – | 2.29% [at 19 µM] (inactive)
c1ccc(Nc2cccc3ccccc23)cc1 | inactive | –
OCCC(O)CO (configuration not stated) | inactive | –
Cc1cc(C)c(C=O)c(C)c1 | inactive | –
CNC(=S)NN | inactive | –
CCCCCCCC(C)=O | inactive | –
C/C=C/C(=O)Oc1c(CCCCCC(C)C)cc([N+](=O)[O-])cc1[N+](=O)[O-] | 15.4 µM (active) | –
CCc1cccc(CC)c1N(COC)C(=O)CS(=O)(=O)O | inactive | –
C/C=C/C(=O)C1=C(C)CCCC1(C)C | inactive | –
CCN(CC)c1cccc(C)c1 | inactive | –
CC(C)=C1CC[C@@H](C)CC1=O | inactive | –
CN(Cc1cc(Br)cc(Br)c1N)C1CCCCC1 | inactive | –
C(=C/c1ccccc1)/c1ccccc1 | inactive | –
CCCCCCCC/C=C\CCCCCCCC(=O)N(C)CC(=O)O | inactive | –
CC=O | 32 µM (active) | –
CCCCCCCCCCCCCC[n+]1ccccc1 | 24.3 µM (active) | –
